Assay results published in PubChem BioAssay (NCATS).
Inconclusive results are not listed. A number with no mark means an inactive call. The source made the active and inactive calls. The call rests on the fitted dose curve; in most records, active means well fitted inhibition curve with a large enough effect; inconclusive means small, poorly fitted or top-dose-only effect; inactive means no such curve, though single readings can be large or run the other way.

target: Retinaldehyde dehydrogenase 3 (Homo sapiens) (UniProt P47895); experiment: qHTS for Inhibitors of the Aldehyde Dehydrogenase Family (ALDH1A3) Primary screen (AID 2061315); details: ALDH inhibition qHTS; series mostly up to 56 µM; activity change, negative = inhibition: at the top concentration;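 further: plate controls were DMSO vehicle for no effect and reference inhibitor for full effect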

First: Cc1nc(C)c(-c2ccc3ncnc(NCc4ncc[nH]4)c3c2)s1
Second: CCc1nn2c(=O)cc(-c3ccncc3)nc2s1
The “activity change, negative = inhibition” value of the first is lower: -19% for the first, 1.61% for the second.

Going from `COc1ccc(C2=Nn3c(nnc3-c3cc(OC)ccc3OC)SC2)c(OC)c1` to `COc1ccc(C2=Nn3c(nnc3-c3cccc(OC)c3OC)SC2)cc1`, the “activity change, negative = inhibition” value falls from 4.82% to 4.14%.

First: CC(=O)N(C(C)=O)n1c(C)nc2sc3c(c2c1=O)CCNC3
Second: Cc1noc(C)c1-c1csc(N2CCC(C(N)=O)CC2)n1
The “activity change, negative = inhibition” value of the first is higher: -8.47% for the first, -13.3% for the second.

First: Cc1cccc(OC2=NS(=O)(=O)c3ccccc32)c1
Second: O=S1(=O)N=C(Oc2ccccc2)c2ccccc21
The “activity change, negative = inhibition” value of the first is higher: -1.54% for the first, -2.23% for the second.

First: N[C@@H](CCC(=O)O)C(=O)Nc1ccc(Cl)cc1C(=O)c1ccc[nH]1
Second: O=C(O)c1ccc2c(c1)C(=O)N([C@H](Cc1ccc(F)cc1)C(=O)O)C2=O
The “activity change, negative = inhibition” value of the first is lower: -0.3% for the first, 4.24% for the second.

Going from `Cc1cccc2c(C(=O)O)cc(Cl)nc12` to `Cc1ccccc1C[C@H](C(=O)O)N1C(=O)c2ccc(C(=O)O)cc2C1=O`, the “activity change, negative = inhibition” value rises from -20.2% to -12.9%.

Compared with `Fc1cc(Nc2nc(-c3ccncc3)nc3ccccc23)ccc1N1CCCCC1`, `COc1cccc(C2c3c(ncn(CCCN4CCOCC4)c3=N)Oc3ccc4ccccc4c32)c1` (stereo not given) is higher in “activity change, negative = inhibition” value: 4.56% for the first, 10% for the second.

First: Cc1cc(N2C(=O)c3ccccc3C2=O)n[nH]1
Second: C[C@@](Cc1ccccc1)(C(=O)O)N1C(=O)c2ccc(C(=O)O)cc2C1=O
The “activity change, negative = inhibition” value of the first is lower: 10.7% for the first, 11.7% for the second.

Compared with `O=C1[C@@H]2[C@H]3CC[C@H](C3)[C@@H]2C(=O)N1CCCCN1CCN(c2ncccn2)CC1`, `O=C(C1CCN(c2nc(-c3ccc(Br)cc3)cs2)CC1)N1CCNCC1` is higher in “activity change, negative = inhibition” value: -7.79% for the first, 3.21% for the second.

Compared with `CC(=O)SCC(CC(=O)c1ccc(C)cc1)C(=O)O` (stereo not given), `Cc1ccc(C[C@@H](NS(=O)(=O)c2ccc(C(=O)O)cc2)C(=O)O)cc1` is higher in “activity change, negative = inhibition” value: -6.71% for the first, -3.87% for the second.

First: N#Cc1c(-c2csc(-c3no[n+]([O-])c3C#N)c2)no[n+]1[O-]
Second: Cc1cc(NC(=O)c2ccc([S+](=O)([O-])NCc3ccc(Cl)c(Cl)c3)cc2)no1
The “activity change, negative = inhibition” value of the first is lower: -18.8% for the first, 8.31% for the second.

Compared with `CCCCN(CCCNC(=S)NCCCc1cnc[nH]1)c1ccc(Br)cn1`, `CCCCNc1ccc(C(=O)OCCN(CC)CC)cc1` is lower in “activity change, negative = inhibition” value: 24.3% for the first, -15.7% for the second.

Going from `O=C(O)c1ccc(S(=O)(=O)N[C@H](Cc2ccccc2)C(=O)O)cc1` to `CC(C)(C)c1ccc(C[C@H](C(=O)O)N2C(=O)c3ccc(C(=O)O)cc3C2=O)cc1`, the “activity change, negative = inhibition” value rises from -9.69% to 0.763%.

Going from `CCc1nnc(-c2cnn(C)c2N)n1CCCn1ccnc1` to `Cc1nnc(-c2cnn(C)c2N)n1CCCn1ccnc1`, the “activity change, negative = inhibition” value rises from -5.74% to -0.329%.

Going from `O=C1NC(=O)/C(=C/c2cccn2-c2ccc(P(O)O)cc2)N1` to `O=C1c2ccccc2NC(c2ccc(-c3cccc([N+](=O)[O-])c3)o2)N1O` (stereo not given), the “activity change, negative = inhibition” value falls from 1.21% to -0.0426%.

Compared with `Cn1ncc(-c2nnc(-c3ccccc3)n2CCCn2ccnc2)c1N`, `Cc1ccc2nc(-c3ccccn3)c(Nc3ccccc3C)n2c1` is higher in “activity change, negative = inhibition” value: -0.322% for the first, 24.8% for the second.

Going from `CC(C)(C)c1ccc(SC2=NS(=O)(=O)c3ccccc32)cc1` to `COC(=O)c1ccc2c(c1)S(=O)(=O)N=C2Sc1cc(C)ccc1C`, the “activity change, negative = inhibition” value rises from -18.4% to -16%.

First: Cc1cc2c(s1)c1cnn(Cc3c(Cl)ccc(C)c3F)c(=O)c1n2C
Second: COc1ccc(C2Nc3ccccc3C(=O)N2CCO)cc1COc1ccc(NC(C)=O)cc1 (stereo not given)
The “activity change, negative = inhibition” value of the first is higher: 12.7% for the first, -2.47% for the second.

`Cc1nc2ccccn2c1P(=O)(c1ccccc1)c1ccccc1` was tested, and the “activity change, negative = inhibition” value was 0.607%.

`CCC(=O)C1CCCN(C(=O)CC(c2ccc3c(c2)OCO3)c2c(O)cc(OC)cc2OC)C1` (stereo not given) was tested, and the “activity change, negative = inhibition” value was 6.41% [at 114 µM].

In the case of `O=C(NC1CCCc2c1cnn2-c1ccc(F)cc1F)c1ccccn1` (stereo not given), the Potency is reported as “inactive”.
With `Cc1ccc2nc3sc(C(=O)NCc4ccco4)cc3cc2c1` the Potency was “inactive”.

target: Aldehyde dehydrogenase 1A1 (Homo sapiens) (UniProt P00352); experiment: qHTS for Inhibitors of the Aldehyde Dehydrogenase Family (ALDH1A1) Confirmatory screens (AID 2061316); details: ALDH inhibition qHTS; series mostly up to 47.3 µM; activity change, negative = inhibition: at the top concentration; further: nearly all actives have a fitted effect of over 65% in size; further: potency means the concentration at half of the fitted maximal effect; on activity change, negative = inhibition: on the % scale 0 is the no-effect control and ±100 the full control effect

Going from `Cc1nc(C)c(-c2ccc3ncnc(NCc4ncc[nH]4)c3c2)s1` to `CCc1nn2c(=O)cc(-c3ccncc3)nc2s1`, the “activity change, negative = inhibition” value rises from -21.3% to -9.59%.

Compared with `CC(=O)N(C(C)=O)n1c(C)nc2sc3c(c2c1=O)CCNC3`, `Cc1noc(C)c1-c1csc(N2CCC(C(N)=O)CC2)n1` is higher in “activity change, negative = inhibition” value: -10.4% for the first, -5.66% for the second.

Going from `N[C@@H](CCC(=O)O)C(=O)Nc1ccc(Cl)cc1C(=O)c1ccc[nH]1` to `O=C(O)c1ccc2c(c1)C(=O)N([C@H](Cc1ccc(F)cc1)C(=O)O)C2=O`, the “activity change, negative = inhibition” value rises from -21% to -18.1%.

First: Cc1cccc2c(C(=O)O)cc(Cl)nc12
Second: Cc1ccccc1C[C@H](C(=O)O)N1C(=O)c2ccc(C(=O)O)cc2C1=O
The “activity change, negative = inhibition” value of the first is lower: -9.23% for the first, -8.27% for the second.

First: Cc1cc(N2C(=O)c3ccccc3C2=O)n[nH]1
Second: C[C@@](Cc1ccccc1)(C(=O)O)N1C(=O)c2ccc(C(=O)O)cc2C1=O
The “activity change, negative = inhibition” value of the first is higher: -1.02% for the first, -18.2% for the second.

Compared with `CC(=O)SCC(CC(=O)c1ccc(C)cc1)C(=O)O` (stereo not given), `Cc1ccc(C[C@@H](NS(=O)(=O)c2ccc(C(=O)O)cc2)C(=O)O)cc1` is higher in “activity change, negative = inhibition” value: -12% for the first, -10.3% for the second.

First: O=C(O)c1ccc(S(=O)(=O)N[C@H](Cc2ccccc2)C(=O)O)cc1
Second: CC(C)(C)c1ccc(C[C@H](C(=O)O)N2C(=O)c3ccc(C(=O)O)cc3C2=O)cc1
The “activity change, negative = inhibition” value of the first is higher: -11.1% for the first, -14.1% for the second.

First: CCc1nnc(-c2cnn(C)c2N)n1CCCn1ccnc1
Second: Cc1nnc(-c2cnn(C)c2N)n1CCCn1ccnc1
The “activity change, negative = inhibition” value of the first is higher: -14.2% for the first, -16.8% for the second.

Compared with `CCCCNc1ccc(C(=O)OCCN(CC)CC)cc1`, `COC(=O)c1ccc2c(c1)S(=O)(=O)N=C2Sc1cc(C)ccc1C` is higher in “activity change, negative = inhibition” value: -16.6% for the first, -14.9% for the second.

First: O=C1NC(=O)/C(=C/c2cccn2-c2ccc(P(O)O)cc2)N1
Second: Cc1cc(NC(=O)c2ccc([S+](=O)([O-])NCc3ccc(Cl)c(Cl)c3)cc2)no1
The “activity change, negative = inhibition” value of the first is lower: -12.1% for the first, 1.09% for the second.

Compared with `Cn1ncc(-c2nnc(-c3ccccc3)n2CCCn2ccnc2)c1N`, `Cc1ccc2nc(-c3ccccn3)c(Nc3ccccc3C)n2c1` is higher in “activity change, negative = inhibition” value: -14.4% for the first, -5.15% for the second.

First: O=C(NC1CCCc2c1cnn2-c1ccc(F)cc1F)c1ccccn1 (stereo not given)
Second: Cc1nc2ccccn2c1P(=O)(c1ccccc1)c1ccccc1
The “activity change, negative = inhibition” value of the first is higher: -0.667% for the first, -3.66% for the second.

First: O=S1(=O)N=C(Oc2ccccc2)c2ccccc21
Second: COc1ccc(C2=Nn3c(nnc3-c3cccc(OC)c3OC)SC2)cc1
The “activity change, negative = inhibition” value of the first is higher: -3.65% for the first, -9.68% for the second.

In the case of `COc1ccc(C2=Nn3c(nnc3-c3cc(OC)ccc3OC)SC2)c(OC)c1`, the Potency is reported as 6.34 µM (active).
With `Fc1cc(Nc2nc(-c3ccncc3)nc3ccccc23)ccc1N1CCCCC1` the Potency was 3.57 µM (active).
`O=C1[C@@H]2[C@H]3CC[C@H](C3)[C@@H]2C(=O)N1CCCCN1CCN(c2ncccn2)CC1` was tested, and the Potency was 2.52 µM (active).
In the case of `N#Cc1c(-c2csc(-c3no[n+]([O-])c3C#N)c2)no[n+]1[O-]`, the Potency is reported as 11.3 µM (active).
In the case of `COc1ccc(C2Nc3ccccc3C(=O)N2CCO)cc1COc1ccc(NC(C)=O)cc1` (stereo not given), the Potency is reported as 22.5 µM (active).
`O=C(C1CCN(c2nc(-c3ccc(Br)cc3)cs2)CC1)N1CCNCC1` was tested, and the Potency was 25.2 µM (active).
`Cc1ccc2nc3sc(C(=O)NCc4ccco4)cc3cc2c1` was tested, and the Potency was 7.12 µM (active).
For `O=C1c2ccccc2NC(c2ccc(-c3cccc([N+](=O)[O-])c3)o2)N1O` (stereo not given), the Potency was 3.18 µM (active).

With `CCC(=O)C1CCCN(C(=O)CC(c2ccc3c(c2)OCO3)c2c(O)cc(OC)cc2OC)C1` (stereo not given) the “activity change, negative = inhibition” value was -19% [at 86.7 µM].

`Cc1cccc(OC2=NS(=O)(=O)c3ccccc32)c1` was tested, and the “outcome” value was “inactive”.
For `COc1cccc(C2c3c(ncn(CCCN4CCOCC4)c3=N)Oc3ccc4ccccc4c32)c1` (stereo not given), the “outcome” value was “inactive”.
For `CCCCN(CCCNC(=S)NCCCc1cnc[nH]1)c1ccc(Br)cn1`, the “outcome” value was “inactive”.
`CC(C)(C)c1ccc(SC2=NS(=O)(=O)c3ccccc32)cc1` was tested, and the “outcome” value was “inactive”.
In the case of `Cc1cc2c(s1)c1cnn(Cc3c(Cl)ccc(C)c3F)c(=O)c1n2C`, the “outcome” value is reported as “inactive”.
